Shown are actives, neighbours in structure and some others; about 9.8% of the full set was active somewhere.
HTT aggregate: inhibitors of mutant huntingtin aggregate formation in PC12 cells; PC12 HttQ103-GFP aggregates, Acumen cytometry, 40 h; Potency, µM (series often up to 46.1 µM), without a hit: at the top dose activity change, negative = inhibition, usual class: inhibitors; actives 1.1% (n = 220,000); AID 1688; active means well fitted curve in the direction sought with a large enough effect; inconclusive means small, poorly fitted or top-dose-only effect, or another doubt; inactive means no such curve, though single readings can be large; an effect the other way counts as inactive or inconclusive; further: potency means the concentration at half of the fitted maximal effect; on the % scale 0 is the no-effect control and ±100 the full control effect; nearly all actives have a fitted effect of over 60% in size
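Aggregates are detected as GFP objects 1–25 µm with signal 6 STDEV over background in lysates of induced PC12 cells. These carry Huntingtin exon 1 with 103 glutamines fused to GFP under an ecdysone promoter; compounds titrated.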
KDM4E inh: inhibitors of human JMJD2E histone demethylase. B2RXH2. JMJD2E catalytic domain, FDH-coupled NADH fluorescence (FDH is formaldehyde dehydrogenase). Potency, µM (top dose mostly 57.1 µM), inactives show at the highest dose activity change, negative = inhibition, most hits filed as inhibitors. actives 1.6% (n = 230,000). AID 2147;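 further: potency means the concentration at half of the fitted maximal effect; 0% = wells with enzyme and -100% = buffer wells without enzyme; nearly all actives have a fitted effect of over 50% in size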
Target sequence (B2RXH2 1-337 limits assumed): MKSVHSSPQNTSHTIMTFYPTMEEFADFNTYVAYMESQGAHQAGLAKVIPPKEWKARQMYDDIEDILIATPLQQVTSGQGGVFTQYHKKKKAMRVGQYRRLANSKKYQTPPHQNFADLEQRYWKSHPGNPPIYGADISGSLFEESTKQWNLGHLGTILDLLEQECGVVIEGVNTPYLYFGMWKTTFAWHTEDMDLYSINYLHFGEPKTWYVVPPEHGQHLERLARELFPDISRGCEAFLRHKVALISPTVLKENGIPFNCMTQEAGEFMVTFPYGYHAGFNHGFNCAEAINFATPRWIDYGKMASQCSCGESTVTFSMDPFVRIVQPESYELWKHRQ
ALDH1A1 inh: ALDH1A1 (human) enzyme inhibition | Purified ALDH1A1, NADH fluorescence, propionaldehyde substrate | Potency, µM (highest dose often 75.3 µM), without a hit: at the highest dose activity, negative = inhibition, usual class: inhibitors | actives 7.3% (n = 220,000);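 further: potency means the concentration at half of the fitted maximal effect; plate controls were no enzyme wells and a reference inhibitor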
HPGD inh: HPGD (human) dehydrogenase inhibition; P15428; purified HPGD, NADH fluorescence kinetic, PGE2 substrate; Potency, µM, inactives show at the highest dose activity change, negative = inhibition, hits mostly inhibitors; actives 4.3% (n = 150,000); AID 894; further: potency means the concentration at half of the fitted maximal effect; on the % scale 0 is the no-effect control and ±100 the full control effect
Target sequence (P15428 whole entry, looked up): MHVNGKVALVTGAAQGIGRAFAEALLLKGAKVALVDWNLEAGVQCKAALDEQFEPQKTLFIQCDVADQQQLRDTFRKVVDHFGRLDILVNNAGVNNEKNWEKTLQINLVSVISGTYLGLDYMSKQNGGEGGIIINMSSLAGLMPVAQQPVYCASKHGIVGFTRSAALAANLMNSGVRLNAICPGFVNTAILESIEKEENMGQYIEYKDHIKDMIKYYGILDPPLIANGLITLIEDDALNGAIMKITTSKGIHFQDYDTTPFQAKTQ
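NADH formation kinetics: reaction with 30 uM PGE2 and 1 mM NAD+ (final), 20 nM enzyme, Tris-HCl pH 8 with Tween 20, after 15 min compound preincubation at room temperature. Fluorescence change, last versus first of five reads.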
CBFb-RUNX1 inh: inhibitors of human CBF-beta and RUNX1 interaction | Q01196+Q13951 | AlphaScreen CBFb-His/RUNX1-biotin binding, biochemical | Potency, µM (titrated, usually from 59.8 µM), without a hit: top-dose activity, negative = inhibition, usual class: inhibitors | 230,000 tested, under 10 active | AID 1477; active means well fitted curve in the direction sought with a large enough effect; inconclusive means small, poorly fitted or top-dose-only effect, or another doubt; inactive means no such curve, though single readings can be large; an effect the other way counts as inactive or inconclusive; further: % of control where 0% means no effect
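CBFb-His/RUNX1-biotin, 30 nM each, preincubated 20 min RT; compound 15 min RT; Ni + streptavidin beads 50 ng each, 90 min RT; AlphaScreen read.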
HTT ATP protect: cytoprotection in Huntington HTT-Q103 PC12 cell model. PC12 HTT-Q103 induced, cytoprotection, ATP luminescence, 40 h. Potency, µM (titrated, usually from 56.4 µM), for the others: cytoprotection (ATP increase), hits mostly activators. actives 0.14% (n = 230,000). AID 1471; active means well fitted curve in the direction sought with a large enough effect; inconclusive means small, poorly fitted or top-dose-only effect, or another doubt; inactive means no such curve, though single readings can be large; an effect the other way counts as inactive or inconclusive; further: potency means the concentration at half of the fitted maximal effect; % of control where 0% means no effect; nearly all actives have a fitted effect of over 45% in size
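Stable PC12 Q103-GFP cells in serum-supplemented, phenol red-free DMEM; induction by tebufenozide at 100 nM final; compound dose series; cell viability quantified luminescently from ATP.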
Active calls of the source: *; ? = inconclusive; · = not tested or not shown; ! = not active in a repeat; [ ] = dose if it differs, or a comment. Unless noted, the call rests on the fitted dose curve; in most records, active means well fitted inhibition curve with a large enough effect (not every such curve was filed as active); inconclusive means small, poorly fitted or top-dose-only effect, or another doubt; inactive means no such curve, though single readings can be large or run the other way.

SMILES	HTT aggregate	KDM4E inh	ALDH1A1 inh	HPGD inh	CBFb-RUNX1 inh	HTT ATP protect
C[C@@]12CC[C@H]3[C@@H](CC[C@H]4C[C@@H](O)CC[C@]43C)[C@H]1CC[C@@H]2C(=O)C[C@H](O)C(F)(F)F	·	·	9%[13.5 µM]	-13%	·	11%[10 µM]
C=CC(=O)OC	·	·	13%	1%	9%[21.7 µM]	-13%
CCCCC(C#N)(Cn1cncn1)c1ccc(Cl)cc1 (configuration not stated)	·	·	·	·	12%	·
C=C/C(=C/C(=O)C[C@H](C)C[C@@H](C)CC[C@H](O)[C@H](C)C(=O)C[C@@H](O)[C@H](C)[C@@H](C)OC(=O)C[C@@H](O)C1=C(C)C(=O)OC1=O)CC	·	·	?	2.8µM*	2%[13.1 µM]	-20%[10 µM]
CCOP(=O)(Cc1cc(C(=O)CC)c(C)o1)OCC	0.01µM*	-6%	·	·	9%	·
CC[n+]1c(-c2ccccc2)c2cc(N)ccc2c2ccc(N)cc21	14µM*	?	-8%	35µM*!	?	-155%
NC(=S)c1cn(C2OC(CO)C(O)C2O)c2ncnc(N)c12 (configuration not stated)	2.8µM*	0%	7.9µM*	·	2%	-89%[10 µM]
COc1ccc(NC(=S)NCCN2CCOCC2)cc1	0%[9.22 µM]	5%	1.3µM*	·	0%	-11%[10 µM]
C/C(=N\NC(=O)c1ccccc1)c1c(O)n(Cc2ccccc2)c(=O)[nH]c1=O	32%[9.22 µM]	25µM*	·	·	-2%	-1%[10 µM]
CC(=O)OC[C@]12CCC(C)=C[C@H]1O[C@@H]1[C@H](O)[C@@H](OC(C)=O)[C@@]2(C)[C@]12CO2	0.1µM*	7%	·	·	9%	-76%[10 µM]
C=C(C)Cn1c(-c2cccs2)n[nH]c1=S	8%[9.22 µM]	?	?	·	-3%	-16%[10 µM]
N#C/C(=C\c1ccc(O)c(O)c1)C(N)=S	·	?	2.2µM*	8.9µM*	?	-14%
C/C(O)=C(/C#N)C(=O)Nc1cc(Br)ccc1Br	·	-8%	?	-8%	-5%[21.7 µM]	-25%
Cc1nc2cc(C(=O)N3CCC4(CC3)OCCO4)ccc2n1-c1cccc(F)c1	15%[9.22 µM]	-1%	25µM*	2.8µM*	2%	-18%
CCCCCC1CC(CC(=O)NC(=S)Nc2ccc([N+](=O)[O-])cc2)C(=O)O1 (configuration not stated)	11%	3%	10µM*	-8%	8%	0%[10 µM]
C[C@@H]1Cc2c(Cl)cc(C(=O)N[C@@H](Cc3ccccc3)C(=O)O)c(O)c2C(=O)O1	·	·	?	?	-4%	-206%
CC(C)CNCCc1ccccn1	·	·	16%[13.5 µM]	-3%	·	5%[10 µM]
COCCN1C(=O)NC(=O)/C(=C\c2ccc(F)cc2)C1=O	11%	-31%	10%	·	-2%	-9%
CC(=O)[C@@H]1CC[C@H]2[C@H]3CC[C@H]4C[C@@H](O)CC[C@]4(C)[C@@H]3CC[C@]12C	·	·	·	·	·	1%[1.9 µM]
C(=NCCN1CCOCC1)=NC1CCCCC1	·	·	7%[13.5 µM]	-4%	·	0%[10 µM]
CCN(CC)c1ncnc2c1ncn2[C@@H]1O[C@@H](COP(=O)(O)OP(=O)(O)C(Br)(Br)P(=O)(O)O)[C@H](O)[C@@H]1O	·	·	·	·	·	2%[1.9 µM]
NC(=O)CI	·	32µM*	28µM*	?	33%	-10%[1.9 µM]
C[C@@]12Cc3cnc(-c4ccccc4)nc3C[C@@H]1CC[C@@H]1[C@H]3CC[C@@](C)(O)[C@]3(C)CC[C@@H]12	·	·	?	-9%	·	-6%[10 µM]
CC(=O)Nc1ccc([As](=O)(O)c2ccc([N+](=O)[O-])cc2)cc1	-7%[9.22 µM]	-8%	·	·	-4%	-3%[10 µM]
CCOP(=S)(OCC)Oc1cc(C)oc(=O)c1Cl	-2%[9.22 µM]	?	1µM*	·	-4%	-8%[10 µM]
SMILES	HTT aggregate	KDM4E inh	ALDH1A1 inh	HPGD inh	CBFb-RUNX1 inh	HTT ATP protect
O=C(O)CCn1cc(C=C2C(=O)NC(=S)NC2=O)c(-c2cc3ccccc3oc2=O)n1	12%[9.22 µM]	-4%	?	·	4%	29%[10 µM]
CC(C)n1c(=O)c(C=Nc2ccc(Cl)cc2)c(O)n(Cc2ccco2)c1=O	33%	4%	?	?	14%	10%[10 µM]
CN1C(=O)C(=Cc2ccc(SC3CCCCC3)o2)C(=O)N(C)C1=O	-21%	-4%	14µM*	·	-5%	-14%
C=CCn1c(O)c(N=Nc2c(C)n(C)n(-c3ccccc3)c2=O)c(=O)[nH]c1=S	-6%	5%	?	-23%	-10%	·
COc1ccc2c(c1)[nH]c1c(C)nccc12	·	?	5.6µM*	?	-5%	-93%
CC(=O)OC1CC[C@@]2(C)C3CC(=O)[C@]4(C)C(C(C)=O)=CCC4C3CC[C@H]2C1 (some centres not stated)	·	7%	20%	-7%	·	·
O=P(Nc1ccccc1)(Nc1ccccc1)Oc1ccc(Cl)cc1	-8%	-2%	-3%	5.6µM*	3%	-18%
COC(=O)[C@H]1[C@@H](c2ccccc2)[C@@]2(c3ccccc3)Oc3ccccc3[C@@]1(O)[C@@H]2O	·	·	2%[13.5 µM]	·	18%[13.1 µM]	-7%[10 µM]
CC(C)(COCC1CO1)COCC1CO1 (configuration not stated)	·	·	1%	-10%	21%[21.7 µM]	-16%
COP(=S)(OC)Oc1ccc([N+](=O)[O-])c(C)c1	·	·	·	·	3%	·
COc1cccc2c1C(=O)c1c(O)c3c(c(O)c1C2=O)C[C@@](O)(C(=O)CO)C[C@@H]3O[C@H]1C[C@H](N)[C@H](OC2CCCCO2)[C@H](C)O1 (some centres not stated)	4µM*	·	·	·	·	-80%
COc1cc(NC(=S)N2CCOCC2)c(OC)cc1Cl	-13%[9.22 µM]	-2%	?	·	3%	-13%[10 µM]
CN(C)C(=O)Cl	·	·	?	-8%	10%[21.7 µM]	-46%
CN1CCN(Cc2cc(C(C)(C)C)c(O)c(C(C)(C)C)c2)CC1	22%	?	22µM*	6%	-5%	8%[10 µM]
Cc1cccc(C(=O)O)c1O	1%	?	?	?	·	6%
CC(/C=C(\C)Nc1ccccc1)=Nc1ccccc1	0%	-2%	25µM*	·	-12%	-9%
CCCC(C)n1[nH]c(=O)c2c1NC(=O)CSC2c1ccc(OC)cc1 (configuration not stated)	-4%	-1%	6%	-2%	-1%	23%
CCC(=Nc1ccc(OC)cc1OC)c1c(O)n(C)c(=O)n(C)c1=O	?	13%	?	35µM*	9%	-24%[0.074 µM]
O=c1[nH]c(=S)n(Cc2ccc(F)cc2)c(O)c1C=NCC1CCCO1 (configuration not stated)	14%[9.22 µM]	0%	?	28µM*	-1%	4%
C[N+](C)(C)CC#CCOC(=O)Nc1cccc(Cl)c1	·	4%	7.9µM*	-12%	12%	-7%
O=C1NC(=O)N(c2ccccc2F)C(=O)/C1=C/c1ccc(Sc2nc3ccccc3[nH]2)o1	-3%	?	10µM*	3.5µM*	?	18%[10 µM]

Compound activity deposited in PubChem BioAssay by National Center for Advancing Translational Sciences (NCATS).
